Active and inactive are the calls of the source. The calls were made as follows: active = hit-call score of the fitted dose curve at least 0.9, where 1 is the maximum; inactive = score below 0.9.
Experiments:
[1] = read-out: Matrix Metallopeptidase 1 (MMP1), MMP1 (gene 4312); assay: BSK_BE3C_MMP1: BioMAP Diversity Plus: BE3C Assay for Matrix Metallopeptidase 1 (MMP1) Biomarker Activity (AID 2283024); settings: primary human bronchial epithelial cells; actives raise or lower the signal
In short: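 In this multiplexed primary-cell system, human bronchial epithelium received chemicals for 24 h before an ELISA for MMP1. Values reflect bidirectional fits normalised to the DMSO baseline.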

[2] = BSK_3C_Vis: BioMAP Diversity Plus: 3C Assay for Morphology Visualization (AID 2283025); settings: primary human endothelial cells (HUVEC);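 also: fitted both ways so gain or loss versus DMSO counts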;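 as to AC50: light microscopy image of cell morphology used as background control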
In short: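 Light-microscopy morphology readout, 24 h exposure, human primary umbilical vein endothelium; analysed relative to DMSO with bidirectional fitting.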

[3] = read-out: Pselectin, SELP (gene 6403); assay: BSK_4H_Pselectin: BioMAP Diversity Plus: 4H Assay for Pselectin Biomarker Activity (AID 2283026); settings: primary human endothelial cells (HUVEC); actives raise or lower the signal
In short: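 Bidirectional fits against DMSO gave the endpoint. Cells: primary human umbilical vein endothelium, chemical-treated for 24 h before ELISA detection of P-selectin.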

[4] = BSK_4H_SRB: Viability Assessment in the BioMAP Diversity Plus: 4H Assay (AID 2283027); settings: primary human endothelial cells (HUVEC);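 also: cells exposed to compound for 24 h before staining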;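 as to AC50: curves fitted both ways versus DMSO so AC50 may be loss or gain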
In short: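 Cytotoxicity readout: sulforhodamine B (0.1%) staining of total protein after 10% TCA fixation, measured at 560 nm in human umbilical vein endothelium at 24 h. DMSO set the baseline; fitting was bidirectional.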

[5] = BSK_BE3C_SRB: Viability Assessment in the BioMAP Diversity Plus: BE3C Assay (AID 2283028); settings: primary human bronchial epithelial cells
In short: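 Cytotoxicity read-out: SRB (0.1%) staining of TCA-fixed (10%) human lung bronchial epithelial cells, absorbance 560 nm, 24 h post-dosing. Curves fitted both directions relative to DMSO.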

[6] = read-out: Thrombomodulin, THBD (gene 7056); assay: BSK_3C_Thrombomodulin: BioMAP Diversity Plus: 3C Assay for Thrombomodulin Biomarker Activity (AID 2283029); settings: primary human endothelial cells (HUVEC); actives raise or lower the signal
In short: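 In a multiplexed primary-cell system, human umbilical vein endothelium received chemical and was assayed 24 h later for thrombomodulin by ELISA. Parallel cultures were SRB-stained (0.1% SRB after 10% TCA fixation, read at 560 nm) to flag cytotoxicity.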

[7] = read-out: Urokinase-type plasminogen activator receptor (uPAR), PLAUR (gene 5329); assay: BSK_4H_uPAR: BioMAP Diversity Plus: 4H Assay for Urokinase-type plasminogen activator receptor (uPAR) Biomarker Activity (AID 2283030); settings: primary human endothelial cells (HUVEC); actives raise or lower the signal
In short: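 uPAR level read by ELISA on HUVEC cultures (BioMAP 4H) 24 h post-dosing, analyzed for gain or loss relative to DMSO. Parallel SRB staining assessed overt cytotoxicity.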

[8] = read-out: Vascular endothelial growth factor receptor 2 (Homo sapiens) (UniProt P35968); assay: BSK_4H_VEGFRII: BioMAP Diversity Plus: 4H Assay for Vascular endothelial growth factor receptor 2 (VEGFR2) Biomarker Activity (AID 2283031); settings: primary human endothelial cells (HUVEC); actives raise or lower the signal
In short: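 Measured by ELISA after 24 h of compound treatment: VEGFR2 on primary human umbilical vein endothelial cells, fitted in both directions relative to DMSO. Parallel cultures received SRB staining (560 nm) for overt cytotoxicity.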

[9] = read-out: Human Leukocyte Antigen - DR isotype (HLADR), HLA-DRA (gene 3122); assay: BSK_BE3C_HLADR: BioMAP Diversity Plus: BE3C Assay for Human Leukocyte Antigen - DR isotype (HLADR) Biomarker Activity (AID 2283032); settings: primary human bronchial epithelial cells; actives raise or lower the signal
In short: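 BioMAP BE3C format: human bronchial epithelium, 24 h compound treatment, ELISA detection of HLA-DR, with bidirectional analysis relative to DMSO.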

[10] = read-out: Vascular cell adhesion molecule 1 (VCAM1), VCAM1 (gene 7412); assay: BSK_4H_VCAM1: BioMAP Diversity Plus: 4H Assay for Vascular cell adhesion molecule 1 (VCAM1) Biomarker Activity (AID 2283033); settings: primary human endothelial cells (HUVEC); actives raise or lower the signal
In short: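 In this human endothelial (HUVEC) system, biomarker ELISA was run 24 h after compound addition, and total protein in parallel wells was assessed by SRB at 560 nm; DMSO served as negative control.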

[11] = read-out: Interferon-gamma inducible Protein 10 (IP10), CXCL10 (gene 3627); assay: BSK_BE3C_IP10: BioMAP Diversity Plus: BE3C Assay for Interferon-gamma inducible Protein 10 (IP10) Biomarker Activity (AID 2283034); settings: primary human bronchial epithelial cells; actives raise or lower the signal
In short: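 BE3C cells (human bronchial epithelial, primary); 24 h exposure; ELISA for IP-10; DMSO-referenced bidirectional fit.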

[12] = read-out: Monokine induced gamma interferon (MIG), CXCL9 (gene 4283); assay: BSK_BE3C_MIG: BioMAP Diversity Plus: BE3C Assay for Monokine induced gamma interferon (MIG) Biomarker Activity (AID 2283035); settings: primary human bronchial epithelial cells; actives raise or lower the signal
In short: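 hu bronchial epithelial 1° cells, 24 h cpd; MIG by ELISA; bidirectional fit, DMSO = baseline.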

[13] = read-out: Plasminogen activator inhibitor-1 (PAI1), SERPINE1 (gene 5054); assay: BSK_BE3C_PAI1: BioMAP Diversity Plus: BE3C Assay for Plasminogen activator inhibitor-1 (PAI1) Biomarker Activity (AID 2283037); settings: primary human bronchial epithelial cells; actives raise or lower the signal
In short: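 In this multiplexed primary-cell system, bronchial epithelial cells receive test chemical and are sampled at 24 h. PAI-1 is read by ELISA, with DMSO serving as negative control for bidirectional fitting.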

[14] = read-out: urokinase plasminogen activator (uPA), PLAU (gene 5328); assay: BSK_BE3C_uPA: BioMAP Diversity Plus: BE3C Assay for urokinase plasminogen activator (uPA) Biomarker Activity (AID 2283038); settings: primary human bronchial epithelial cells; actives raise or lower the signal;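 also: uPA protein level quantified by ELISA in cell cultures; uPA read one day after compound addition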
In short: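 ELISA for uPA on human primary bronchial epithelial cultures 24 h post-treatment, gain or loss against DMSO. Parallel SRB staining (0.1% after 10% TCA fixation, 560 nm) assessed overt cytotoxicity.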

[15] = read-out: Urokinase-type plasminogen activator receptor (uPAR), PLAUR (gene 5329); assay: BSK_BE3C_uPAR: BioMAP Diversity Plus: BE3C Assay for Urokinase-type plasminogen activator receptor (uPAR) Biomarker Activity (AID 2283039); settings: primary human bronchial epithelial cells; actives raise or lower the signal
In short: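 Chemically treated human bronchial epithelial cells (lung primary) are assayed for uPAR by ELISA after 24 h, with data fitted in both directions using DMSO as negative control.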

[16] = read-out: Interleukin-6 (IL6), IL6 (gene 3569); assay: BSK_CASM3C_IL6: BioMAP Diversity Plus: CASM3C Assay for Interleukin-6 (IL6) Biomarker Activity for (AID 2283040); settings: primary human coronary artery smooth muscle cells; actives raise or lower the signal
[17] = read-out: Tissue plasminogen activator (tPA), PLAT (gene 5327); assay: BSK_BE3C_tPA: BioMAP Diversity Plus: BE3C Assay for Tissue plasminogen activator (tPA) Biomarker Activity (AID 2283041); settings: primary human bronchial epithelial cells; actives raise or lower the signal
In short: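 Using human lung primary bronchial epithelial cells, tPA was measured by ELISA 24 h after dosing; data fitted relative to DMSO.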

[18] = read-out: Interleukin-8 (IL8), CXCL8 (gene 3576); assay: BSK_CASM3C_IL8: BioMAP Diversity Plus: CASM3C Assay for Interleukin-8 (IL8) Biomarker Activity (AID 2283042); settings: primary human coronary artery smooth muscle cells; actives raise or lower the signal;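 also: IL-8 protein level quantified by ELISA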
[19] = read-out: Human Leukocyte Antigen - DR isotype (HLADR), HLA-DRA (gene 3122); assay: BSK_CASM3C_HLADR: BioMAP Diversity Plus: CASM3C Assay for Human Leukocyte Antigen - DR isotype (HLADR) Biomarker Activity (AID 2283043); settings: primary human coronary artery smooth muscle cells; actives raise or lower the signal;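 also: cell-surface HLA-DR protein level quantified by ELISA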
[20] = read-out: Transforming growth factor beta 1 (TGFb1), TGFB1 (gene 7040); assay: BSK_BE3C_TGFb1: BioMAP Diversity Plus: BE3C Assay for Transforming growth factor beta 1 (TGFb1) Biomarker Activity (AID 2283036;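 also: TGF-b1 protein level measured by ELISA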); settings: primary human bronchial epithelial cells; actives raise or lower the signal
In short: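 TGF-b1 measured via ELISA, 24 h after chemical dosing of human bronchial epithelial cells (BE3C). Overt cytotoxicity assessed in parallel by SRB (0.1%, TCA-fixed, 560 nm); analysis bidirectional relative to DMSO.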

Measured: AC50

C[N+](C)(C)CC1CO1 (stereo not drawn)
not listed: [20]
inactive: all other assays above

CC(C)N(Cc1ccccc1)C(=O)C(C)(C)C
not listed: [20]
inactive: all other assays above

CC(C)COC(=O)c1ccccc1C(=O)OCC(C)C
active: [10] 14.1 µM
not listed: [2]
inactive: all other assays above

CCCSC(=O)N(CCC)CCC
not listed: [2]
inactive: all other assays above

CCOc1cccc(C2(N3CCN(c4ccccc4)CC3)CCC(C)CC2)c1 (stereo not drawn)
not listed: [20]
inactive: all other assays above

CN(C)C(=O)Nc1ccc(Cl)cc1
not listed: [2]
inactive: all other assays above

Oc1ccc2ccc3cccc4ccc1c2c34
active: [2] 37.5 µM | [3] 31.6 µM | [4] 31.5 µM | [7] 30.4 µM | [9] 34.6 µM | [10] 34 µM | [11] 31.3 µM | [12] 31.2 µM | [13] 27.5 µM | [15] 33 µM | [17] 36.1 µM | [19] 13.7 µM
inactive: [1] | [5] | [6] | [8] | [14] | [16] | [18]
